PubChem BioAssay AID624330 (Southern Research Specialized Biocontainment Screening …, 2012)
The campaign covered roughly 340,000 compounds. About 2,100 (0.62%) were called active.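 Rule for the calls: active = first-screen hits whose inhibition reached a set limit at any dose in the follow-up dose series; inconclusive = inhibition above the set first-screen limit but never retested; inactive = the rest.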 These entries were drawn from the full list. Potency and affinity values are given separately.

biological target: Rac GTPase-activating protein 1 (Homo sapiens) (UniProt Q9H0H5); test: blockers of MgcRacGAP-driven Rac1 GTP hydrolysis – biochemical, ADP Hunter fluorescence, primary and confirmatory, confirmation (AID 624330); settings: MgcRacGAP-stimulated Rac1 GTP hydrolysis, at 30 µM, active compounds read high, GST-tagged Rac1 F28L mutant substrate;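 note: fluorescence reports GDP produced by GAP-driven GTP hydrolysis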
Sequence (Q9H0H5 whole entry, looked up): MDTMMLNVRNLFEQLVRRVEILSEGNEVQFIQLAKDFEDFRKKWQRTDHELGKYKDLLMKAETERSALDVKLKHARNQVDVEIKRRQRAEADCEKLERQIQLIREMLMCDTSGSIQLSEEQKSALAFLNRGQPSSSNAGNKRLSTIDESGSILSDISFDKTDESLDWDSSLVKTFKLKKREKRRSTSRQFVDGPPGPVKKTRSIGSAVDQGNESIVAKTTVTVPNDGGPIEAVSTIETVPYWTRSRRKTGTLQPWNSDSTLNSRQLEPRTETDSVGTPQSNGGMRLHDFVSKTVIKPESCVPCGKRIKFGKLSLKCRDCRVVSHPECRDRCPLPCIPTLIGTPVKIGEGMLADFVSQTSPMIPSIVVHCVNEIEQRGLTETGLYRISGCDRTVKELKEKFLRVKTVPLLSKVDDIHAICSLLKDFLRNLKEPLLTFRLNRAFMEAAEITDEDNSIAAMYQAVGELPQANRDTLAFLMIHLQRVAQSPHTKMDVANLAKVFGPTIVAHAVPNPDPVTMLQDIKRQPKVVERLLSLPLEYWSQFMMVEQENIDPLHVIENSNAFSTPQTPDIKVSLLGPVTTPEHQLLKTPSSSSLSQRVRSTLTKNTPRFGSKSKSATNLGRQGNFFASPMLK

inhibition, inactive:
CCS(=O)(=O)c1ccc(O)c(NC(=O)/C=C/c2ccccc2)c1 5.42%
Cc1cc(NC(=O)/C=C/c2ccccc2)c(C(C)C)cc1O 12.2%
CCC1(c2ccccc2)NC(=O)N(CC(=O)N(CC(=O)Nc2ccccc2C(F)(F)F)Cc2ccco2)C1=O (centres undefined) 1.52%
COc1ccc(C)cc1NC(=O)c1cc(S(=O)(=O)N2CCOCC2)cn1C 10.3%
CCOC(=O)C1CCN(C(=O)COC(=O)c2oc3ccccc3c2C)CC1 7.79%
CCOC(=O)N/N=C/c1ccc(OC)c(O)c1 18.6%
COc1ccc(/C=N/NC(=O)c2ccc(=O)[nH]n2)cc1OC 8.66%
COc1ccc(/C=N/NC(=O)c2cccc(C(=O)N/N=C/c3ccc(OC)c(OC)c3)n2)cc1OC 5.53%
COc1cc(/C=N/NC(=O)c2cccc(C(=O)N/N=C/c3ccc(O)c(OC)c3)n2)ccc1O 9.56%
CC(C)NC(=O)c1cc2n(n1)C(C(F)(F)F)CC(c1ccco1)N2 (centres undefined) 5.2%
C=CCn1c(SCC(=O)NCCOC)nnc1-c1cc2c(s1)CCC(CC)C2 (centres undefined) 7.45%
O=C1c2cc([N+](=O)[O-])ccc2-c2ncccc21 -4.67%
Cn1c(=O)[nH]c(=O)c2c1nc(Sc1ccccc1)n2CCc1ccccc1 0.88%
CCC(C)(O)c1[nH]c2ccc(C(F)(F)F)cc2c1C (centres undefined) 5.14%
CNc1cccc2c1C(=O)c1ccccc1C2=O 6.76%
O=C1c2ccccc2C(=O)c2c(NCc3cccnc3)cccc21 1.26%
CN1C(=O)c2cccc(NCCCCCCN3C(=O)c4ccccc4C3=O)c2C1=O 5.81%
CN1C(=O)c2cccc(NCCCN3C(=O)c4ccccc4C3=O)c2C1=O 10.7%
OCCNCCO -1.48%
O=C1c2ccccc2C(=O)c2c(Nc3ccc(CCO)cc3)ccc(O)c21 15.2%
CC(C)Oc1ccc(C(=O)NC2=NCCS2)cc1 6.37%
Cc1cccc(NC(=O)CSc2nnnn2-c2cccnc2)c1 4.2%
Cc1cc(C)c(NC(=O)CN(C)C(=O)CCN2C(=O)C3CCCCC3C2=O)c(C)c1 (centres undefined) 11.4%
Cn1c(SCC(=O)NCC2CCCO2)nnc1-c1cccc(NC(=O)c2ccccc2F)c1 (centres undefined) 2.1%
COCCCNC(=O)COc1ccc(S(=O)(=O)Nc2ccccc2)cc1 5.23%
NCC12CC3CC(CC(O)(C3)C1)C2 9.89%
NC(=O)CC12CC3CC(C1)CC(CC(N)=O)(C3)C2 -1.41%
COCC(C)NCc1cccc2ccccc12 (centres undefined) 26.8%
COCC(C)NCc1ccc(C)cc1C (centres undefined) 16.8%
CCOc1ccccc1N1CC(C(=O)Nc2cc(Cl)ccc2C)CC1=O (centres undefined) -1.6%
Cc1ccc(Cl)cc1N1CCN(C(=O)CN(C2CCCCC2)S(C)(=O)=O)CC1 1.2%
O=C(Nc1ccccc1Cl)C1CCN(S(=O)(=O)c2cccc3nonc23)CC1 -1.65%
CCN(CC)c1ccc(CNc2ccc3c(c2)ncn3C(C)(C)C)cc1 6.25%
CCOc1cc(/C=N/Nc2cc(C)nc(-n3nc(C)cc3C)n2)ccc1O 11.4%
CCOc1cc(/C=N/Nc2nncc(-c3ccccc3)n2)ccc1O 13.6%
CCOc1cc(/C=N\Nc2nc(-c3ccc(C)cc3)c(NC(C)=O)s2)ccc1O 8.08%
CCOc1ccc(/C=N/Nc2nc(=O)[nH]nc2C)cc1OC 7.43%
C[C@H](CO)N1C[C@H](C)[C@@H](CN(C)C(=O)Nc2ccc(C(F)(F)F)cc2)Oc2ccc(NS(=O)(=O)c3cccs3)cc2C1=O 6.16%
CC(C)NC(=O)CCCc1cn(C)c2ccccc12 3.62%
COCCNC(=O)c1onc(CSc2ccccc2)c1C(=O)O 7.12%
COC(=O)c1ccc(CNC(=O)COC(=O)/C=C/c2cc(OC)c(OC)c(OC)c2)cc1 -11.7%
COc1cc(/C=C/C(=O)OCC(=O)N(C)Cc2ccccc2)cc(OC)c1OC 5.49%
CCN(C(=O)COC(=O)/C=C/c1ccc(OC)c(OC)c1)c1c(N)n(Cc2ccccc2)c(=O)[nH]c1=O 4.28%
COc1cc(/C=C/C(=O)O)ccc1O 22.1%
COc1ccc(/C=C/C(=O)OCC(=O)NCc2ccccc2)cc1OC -1.57%
COc1cc(/C=C/C(=O)OCC(=O)NCc2ccccc2OC)ccc1O -4.08%
COC(=O)c1ccc(CNC(=O)COC(=O)/C=C/c2ccc(OC)c(OC)c2)cc1 1.48%
CC(C)CN(C(=O)COC(=O)/C=C/c1ccc(Cl)c(Cl)c1)c1c(N)n(Cc2ccccc2)c(=O)[nH]c1=O 10.7%
CCOC(=O)C(Cc1c(F)cccc1Cl)c1ccnc2nc(N)nn12 (centres undefined) 7.53%
CCC(CC)CN1C(Nc2ccccc2)=NC[C@@H]1CC(C)C 7.15%
Cn1c(SCC(=O)NNC(=O)c2ccc(Br)cc2)nnc1-c1cccnc1 6.67%
CC1CN(CC(=O)NN=C(c2ccccc2)c2ccccc2)CC(C)O1 (centres undefined) 8.46%
Cc1cccc2sc(NC(=O)CSc3nc4ccccc4o3)nc12 7.18%
CC(Sc1ncnc2ccccc12)C(=O)Nc1ccc2c(c1)OCO2 (centres undefined) 5.78%
COc1ccc(OC(C)C(=O)N2CCN(c3ccccn3)CC2)cc1 (centres undefined) -1.84%
CC1CCCN(C(=O)COC(=O)CNS(=O)(=O)c2ccc3ccccc3c2)C1 (centres undefined) 11.5%
COc1ccc(/C=C/C(=O)OCC(=O)NCCCc2ccccc2)cc1OC 1.47%
COc1cc(/C=C/C(=O)OCC(=O)NCCCc2ccccc2)cc(OC)c1OC 2.15%
O=C(NCCc1c[nH]c2ccccc12)C(=O)NCC(c1ccco1)N1CCN(c2ccc(F)cc2)CC1 (centres undefined) 5.54%
C[C@@H]1CN([C@@H](C)CO)C(=O)c2cc(-c3ccccc3F)cnc2O[C@H]1CN(C)Cc1cccc(F)c1 5.55%
COc1cccc2c(C)c(C(=O)O)[nH]c12 7.15%
COc1ccc(OC)c2c(C)cc(C)nc12 4.59%
COc1ccc(N(CC(=O)Nc2ccc(OC)c(OC)c2)S(=O)(=O)c2ccccc2)cc1Cl 12.2%
CCOC(=O)C1CCN(Cc2ccc(OC)c(OCc3ccccc3)c2)CC1 27.7%
CCOC(=O)C1CCN(Cc2ccc(OCc3ccccc3)c(OC)c2)CC1 15.7%
COc1cc(OC)cc(C(=O)N2CCN(C3CCN(Cc4ccccc4)CC3)CC2)c1 29%
COc1ccccc1C(=O)N1CCN(C2CCN(Cc3ccccc3)CC2)CC1 19.4%
COc1ccc(C(=O)N2CCN(C3CCC(c4ccccc4)CC3)CC2)cc1OC (centres undefined) 23.6%
COc1cc(C(=O)N2CCN(CCCc3ccccc3)CC2)cc(OC)c1OC 15.2%
COc1ccc(C(=O)N2CCN(C(=O)Cc3ccccc3)CC2)cc1OC 3.19%
CCc1ccc(CN2CCN(C(=O)c3cccc(OC)c3OC)CC2)cc1 23.3%
CCn1c(Cc2cccs2)nnc1SCC(=O)Nc1ccc(OC)c(OC)c1 7.07%
O=C(CCCn1c(=O)oc2ccccc21)N1CCc2ccccc2C1 8.41%
O=C(CSc1nccc(=O)[nH]1)Nc1cccc2ccccc12 8.22%
Cc1cc(C)cc(NS(=O)(=O)c2ccc3[nH]c(=O)ccc3c2)c1 6.34%
CCCCN(C(=O)c1cccc(-c2ccc(OC(C)=O)cc2)c1)c1c(N)n(CCC)c(=O)[nH]c1=O 8.17%
CCc1c(C)c2ccc(O)c(CN(C)C)c2oc1=O 3.54%
CC(C)c1cc(C(F)(F)F)n2nc(C(=O)Nc3ccc(-n4cnnn4)cc3)cc2n1 0.65%
CCc1cc(C(=O)N2CCCC(CNC(=O)c3ccc(-c4ccccc4)cc3)C2)no1 (centres undefined) 1.46%
O=C(COC(=O)c1ccc(O)cc1O)Nc1cccc2ccccc12 4.44%
CC12CCC(=O)C=C1C(F)CC1C2C(O)CC2(C)C1CCC2(O)C(=O)CO (centres undefined) -2.17%
COc1ccc(Br)cc1C1Nc2cccc3cccc(c23)N1 13.1%
COc1cc(C2Nc3cccc4cccc(c34)N2)cc(OC)c1O 12.2%
Oc1ccccc1C1Nc2cccc3cccc(c23)N1 26.2%
COc1ccc(C2Nc3cccc4cccc(c34)N2)cc1 16%
O=C(Oc1cccc2cccnc12)c1ccco1 12.4%
COCC(=O)N(Cc1cc2cc(C)ccc2[nH]c1=O)c1ccc(C)c(C)c1 16.2%
O=[N+]([O-])c1ccc(Cl)c(S(=O)(=O)/N=C(/c2ccccc2)N2CCOCC2)c1 2.34%
Cc1ccccc1C(=O)N1CCC(C(=O)NCc2ccc(Cl)cc2)CC1 8.11%
CC(OC(=O)CC1CCCCC1)C(=O)Nc1ccc(S(N)(=O)=O)cc1 (centres undefined) 1.14%
CC(=O)c1ccc(NS(=O)(=O)c2c(C)cc(C)cc2C)cc1 2%
Cc1cc(C)c(C)c(S(=O)(=O)Nc2ccc(OCC(=O)O)cc2)c1C -3.75%
Cc1cc(C)c(C)c(S(=O)(=O)Nc2ccc(C(N)=O)cc2)c1C 13.9%
Cc1cc(C)c(S(=O)(=O)Nc2ccccc2)c(C)c1 -2.09%
